Assay outcomes deposited in PubChem by several laboratories.
Hits are enriched below; roughly 4.5% of the tested compounds scored in any of these assays.
EBNA-1 inhibitor: blocks EBNA-1 binding to DNA; EBNA-1 DNA binding, fluorescence polarization; inhibition, % at 14.8 µM; 300,000 compounds, 0.34% hits; in the data active means inhibition above about 28%
NR3A LBD binder: modulates the human NR3A ligand-binding domain. AID 1259313. 340,000 compounds, 2.5% hits. NR3A LBD differential scanning fluorimetry, Tm shift; 0% = protein alone, 100% = glycine-bound protein. Tm shift relative to glycine control, % at 25 µM;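 active means melting temperature shift of at least 10% of the positive control shift, at one fixed dose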
ZTA counter: ZTA (EBV) inhibition in EBNA-1 counter-screen; inhibition, % at 11 µM; P03206; ZTA-DNA binding, fluorescence polarization; 320,000 compounds, 0.15% hits; in the data active means inhibition above about 33%
dFosB act: enhances mouse delta FosB homodimer DNA binding. activation, % at 25 µM. 340,000 compounds, 0.99% hits. AID 493131. purified delta FosB, TAMRA-CDK5 oligo fluorescence polarization; percent of positive-control signal above neutral wells;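 active means mean activation above about 17%, with every replicate also reaching it, limit read from the data, passing the limit was not always enough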
TPT1 inhibitor: C. albicans TPT1 enzyme inhibition; recombinant caTPT1, FP RNA substrate dephosphorylation; inhibition, % at 5 µM; 300,000 compounds, 0.81% hits; AID 1962;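 active means inhibition above the mean of all tested compounds plus 3 SD, set per screening campaign, cut at about 24% in these data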;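 further: plate controls were DMSO alone for no effect and ferristatin control at 100 nM for full effect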
Rpn11 block: blocks the human proteasome subunit Rpn11 | human 26S proteasome, Ub4-pepOG fluorescence polarization; 20S core pre-blocked with epoxomicin | inhibition, % at 20 µM | 360,000 compounds, 0.59% hits;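 active means inhibition at 20 µM, scaled to each plate's controls, above about 33%, limit read from the data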
Target sequence (O00487 whole entry, looked up): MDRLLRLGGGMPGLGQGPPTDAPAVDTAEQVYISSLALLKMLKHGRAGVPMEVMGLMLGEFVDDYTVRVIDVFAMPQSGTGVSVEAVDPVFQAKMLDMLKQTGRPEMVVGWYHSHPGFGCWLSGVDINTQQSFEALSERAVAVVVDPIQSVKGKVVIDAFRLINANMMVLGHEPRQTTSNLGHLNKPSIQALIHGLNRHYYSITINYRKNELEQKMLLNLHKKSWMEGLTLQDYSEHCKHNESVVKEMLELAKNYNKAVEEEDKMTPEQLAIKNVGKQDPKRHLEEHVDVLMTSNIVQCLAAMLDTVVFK
Starred values were filed as active, the others as inactive; x = not tested or not shown.

SMILES	EBNA-1 inhibitor	NR3A LBD binder	ZTA counter	dFosB act	TPT1 inhibitor	Rpn11 block
CSc1ccccc1NC(=O)c1cc(-c2cccnc2)nc2ccc(Br)cc12	-14	-4	2	27*	-2	5
O=C(Nc1ccc(OCc2ccccc2)cc1)c1cccnc1	7	2	-5	1	-3	3
N#C/C(=C\c1ccc(N2CCCCC2)c([N+](=O)[O-])c1)c1nn(-c2ccccc2)c(N)c1C#N	0	-3	-2	0	0	-5
COc1ccc(/C=C/C(=O)Nc2ccccc2C(=O)N2CCCC2)cc1	-3	1	-12	-9	3	-1
CCCc1nn(C)c(C(=O)Nc2ccc3ccccc3c2)c1Cl	-5	17*	10	-6	1	-1
O=C(N/N=C/c1cc(Br)cs1)c1c[nH]c2ccccc12	6	38*	8	2	0	2
Cc1ccc(C)c(NC(=O)C2CCCN(S(=O)(=O)c3ccc4[nH]c(=O)ccc4c3)C2)c1 (stereo unspecified)	1	-2	-11	6	-6	1
COc1ccc(NC(=O)C2CCCN(S(=O)(=O)c3c(C)n[nH]c3C)C2)cc1 (stereo unspecified)	2	1	-4	-5	-5	-1
O=c1ccn([C@@H]2O[C@H](CNS(=O)(=O)C3CC3)[C@@H](O)[C@H]2O)c(=O)[nH]1	x	14*	x	-13	x	2
Cc1ccc(OCC(O)Cn2nc(C)cc2C)cc1 (stereo unspecified)	-9	1	13	-7	-1	4
COc1ccccc1-c1oc2ccccc2c1-c1ccc2cc[nH]c2c1	x	21*	2	-1	x	3
O=C(O)c1cc(S(=O)(=O)N(Cc2ccccc2)c2ccc(Cl)cc2)ccc1Cl	-6	39*	23	-7	-1	5
Cc1ccc(NC(=O)CN(C)C(=O)CSc2nnc(C(F)(F)F)n2C)cc1	3	0	-2	0	3	1
COc1ccc(/C=N\NC(=O)c2cc3c(ccc4ccccc43)o2)cc1O	x	25*	x	0	x	6
Cc1ccc(OCC(=O)OC(C)C(=O)NC2CCCCC2C)cc1C (stereo unspecified)	x	0	-10	-4	x	2
O=C(N/N=C/c1ccccc1O)C(=O)N1CCCCCC1	-3	11*	-6	-2	-3	4
Cc1ccnc(Cc2ccccc2)n1	-8	-2	-17	1	-3	-3
Nc1c(N(CCC2=CCCCC2)C(=O)c2ccc([N+](=O)[O-])o2)c(=O)[nH]c(=O)n1Cc1ccccc1	2	-6	4	0	9	39*
Nc1cccc(Oc2ccc3c(c2)C(=O)N(CC2CCCO2)C3=O)c1 (stereo unspecified)	13	0	-10	-1	-3	7
CC1CN(S(=O)(=O)c2ccc(NC(=O)c3cc(-c4ccccc4O)n[nH]3)cc2)CC(C)O1 (stereo unspecified)	-3	36*	11	9	-4	3
COc1cc(OC)c(OC)cc1CNC(=O)c1cccc(S(=O)(=O)N2CCc3ccccc3C2)c1	x	-1	x	11	x	1
Cn1c(NCC(O)c2ccccc2)nc2c1c(=O)n(Cc1ccc(Cl)c(Cl)c1)c(=O)n2C (stereo unspecified)	-7	12*	8	-6	-2	9
COc1ccc([C@H]2Oc3cc(O)cc(O)c3C(=O)C2[C@@H]2C(=O)c3c(O)cc(O)cc3O[C@@H]2c2ccc(OC)cc2)cc1 (stereo partly specified)	9	28*	2	x	-2	x
O=C(Nc1cc(S(=O)(=O)N2CCCCC2)ccc1O)c1ccccc1NS(=O)(=O)c1ccc(F)cc1	1	21*	18	-2	-2	7
COc1ccc2c(c1)[nH]c1c(=O)n(/N=C/c3ccc(OC)c(CN4CCCCC4)c3)cnc12	9	-5	-8	74*	-1	3
SMILES	EBNA-1 inhibitor	NR3A LBD binder	ZTA counter	dFosB act	TPT1 inhibitor	Rpn11 block
COc1ccc(/C=C/C(=O)NC(=S)Nc2ccc(S(=O)(=O)Nc3ccc(OC)nn3)cc2)cc1	8	-16	2	-6	-4	6
CCOC(=O)CC(NC(=O)Cc1ccccc1)c1ccccc1Cl (stereo unspecified)	4	-3	-19	-8	0	0
Cc1ccc(-c2cc(-c3ccc(F)cc3)n[nH]2)c(O)c1	x	12*	x	-1	x	-1
Cc1c(C(=O)N2CCc3ccccc32)oc2ccccc12	-9	14*	-7	-5	1	-2
COc1ccc(NC(=O)N(C)C[C@H]2OCc3cnnn3CCCC(=O)N([C@@H](C)CO)C[C@H]2C)cc1	x	x	x	x	x	-2
O=C(/C=C/c1ccc2c(c1)OCO2)NCCSCc1cccc(Cl)c1	11	26*	-3	3	-4	-2
CN1CCc2c(sc3c2C(=O)NC(c2ccc4c(c2)OCO4)N3)C1 (stereo unspecified)	4	-14	5	-2	-3	2
COc1ccc(NC(=S)N(CCCN2CCC(C)CC2)Cc2cccs2)cc1Cl	-6	0	-23	-7	-3	-5
COc1nc(-c2ccc(C)cc2)ccc1-c1noc(-c2cccnc2)n1	5	-2	22	-3	1	13
Cc1ccc(-c2nc3cc(NS(=O)(=O)c4ccc(C)cc4)ccc3o2)cc1	-5	12*	-4	-6	0	6
COc1ccccc1C=NNC(=O)NN=Cc1ccccc1OC	x	-1	x	-13	x	-1
O=C(Nc1ccc(Cl)cc1)OCc1ccccn1	-11	22*	-16	-5	1	0
CN(C)S(=O)(=O)n1cc(/C=C(\NC(=O)c2ccccc2Cl)C(=O)N2CCOCC2)c2ccccc21	21	3	0	3	-5	-8
